In ChEMBL document CHEMBL3988442, “University of Dundee, Small-Polar-MMV Screening Library” (2021):
Among all 48,000 compounds or so, about 13,000 (27%) showed an effect of 50% or more. This is one part of the list.

system: Wolbachia pipientis; experiment: Anti-Wolbachia Cell-Based Screen; type: functional; design: scale not given: in the data most compounds retested in dose-response had high values; conditions: 5 µM

Structure (SMILES)	Percent Effect [%]
CCn1ncc2c1C(COC)CN(Cc1ccc(C)o1)C2 (configuration not stated)	99.39
c1ccc(CNC2CCc3ncnn3C2)nc1 (configuration not stated)	-4.327
Cc1ccc(CNC(c2ccccc2)c2nccn2C)cc1C (configuration not stated)	-2.774
CSc1ccc(C2CC(=O)Nc3c2c(=O)[nH]c2ncnn32)cc1 (configuration not stated)	-5.097
O=C(NCC1(O)CCOc2ccccc21)Nc1ccccc1 (configuration not stated)	-14.8
O=C(CCNc1ncccn1)NCc1ccc(Br)s1	9.501
CN(C)c1nccc(CNC(=O)NC(C)(C)C)n1	-4.369
CS(=O)(=O)NC[C@]12COC[C@H]1CN(C(=O)c1cnccn1)C2	-1.744
O=C(NCCN1CCOCC1)NCc1ccccc1-n1cccn1	1.937
COc1coc(C(=O)Nc2nc(-c3ccccn3)cs2)cc1=O	131
CCN(CC)C(=O)c1nnc2ccc(N3CCOCC3)cc2n1	-10.33
CC(C)Nc1cccc(C(=O)NCC(O)c2ccc(F)cc2F)c1 (configuration not stated)	1.201
Cc1ccccc1-n1cnc(Cl)c1C(=O)O	65.1
Cc1ccc(C(=O)N2CCn3cnc(COCC4CC4)c3C2)cn1.O=C(O)C(F)(F)F	-1.031
CNc1cc(-c2cc(OC)c(OC)c(OC)c2)ncn1	63.03
Cc1cncc(C(=O)N2CC[C@@H]3[C@H]2CCC(=O)N3CCN(C)C)c1.O=C(O)C(F)(F)F.O=C(O)C(F)(F)F	-10.7
CNC(=O)CN(C)c1cncc(OCC(C)C)n1	-2.547
Nc1nc2c(c(N3CCCC(CN4CCCC4=O)C3)n1)CCNCC2 (configuration not stated)	-1.007
CCN(Cc1nc(COC)no1)Cc1cccnc1NC	-1.287
CCCn1c(C)cc(C(=O)CN2C(=O)c3ccccc3CS2(=O)=O)c1C	-1.519
CCC(C(=O)NCc1ccncc1)N(c1cccc(Cl)c1)S(C)(=O)=O (configuration not stated)	-1.901
Cc1cnccc1N1CCN(c2nccc(CCC(F)(F)F)n2)CC1	13.49
CCOC(=O)CNC(=O)N1CCc2onc(-c3ccc(Cl)cc3)c2C1	-4.75

Structure (SMILES)	Percent Effect [%]
O=C(C1CCCO1)N1CCC2(CC1)COCCN(Cc1ccncc1)C2.O=C(O)C(F)(F)F.O=C(O)C(F)(F)F (configuration not stated)	-9.895
CCS(=O)(=O)c1ccccc1C(=O)NCc1ccnc(N(C)C)c1	-0.6479
O=C(Nc1cnn(CC(=O)N2CCCCO2)c1)c1ccccn1	-7.331
COCCN(Cc1ccoc1)C(=O)c1ccccn1	112.1
O=C(O)c1cccnc1CN1CCCCC1CCc1cccs1 (configuration not stated)	113
NC(=O)c1ccc(N2CCN(Cc3ccc(F)cc3Cl)CC2)nn1	4.526
O=C(O)C(F)(F)F.O=C(c1ccoc1)N1CC[C@H]2OCC[C@@]2(COc2ncccc2F)C1	0.551
N#Cc1ccc(N2CCCN(CCCn3cncn3)CC2)cc1	-1.933
Br.Cn1cc(CN2CCC(c3cc(COc4cccc(Cl)c4)[nH]n3)C2)cn1 (configuration not stated)	108.1
CNC(=O)[C@@]12CCCN(c3ncccn3)[C@@H]1CN(C(=O)NC(C)C)C2	-11.1
O=C(CCc1nc(Cl)n[nH]1)N1CCC2(CCCNC2=O)C1 (configuration not stated)	7.017
O=C1CN(C(=O)OCc2ccccc2)CC(O)CN1Cc1ccco1 (configuration not stated)	93.23
COc1c(CNCc2ccc(CS(C)(=O)=O)cc2)c(C)nn1C	148.4
NC(=O)C1CCCN(c2ncnc3c2Cc2ccccc2OC3)C1 (configuration not stated)	10.44
CSC(C)C(=O)NCc1ccc(-n2cncn2)nc1 (configuration not stated)	-9.599
COc1ccc2c(c1)OCC(Cc1cc(N3CCCC3)cnn1)C2 (configuration not stated)	-5.296
COCC1N(C(=O)c2ccco2)[C@H]2CC[C@]1(O)CC2 (some centres not stated)	106.6
Cc1ccc(C(=O)N2CC(C)(C)[C@@](C)(O)C2)cc1N1CCNC1=O	-5.477
CN(C)CCOCC1CN(CC2CCOCC2)Cc2nnn(C)c21.O=C(O)C(F)(F)F.O=C(O)C(F)(F)F (configuration not stated)	0.5849
Cl.O=C(Nc1ccccn1)c1cncc(C2CCNCC2)n1	82.75
N#Cc1cccnc1N1CCCC(CO)(Cc2ccc(F)cc2)C1 (configuration not stated)	-22.45
Cc1cc(F)cc(CN2CCCn3nc(CNS(C)(=O)=O)cc3C2)c1	-6.917
CC(C)CNc1nccc(-c2cnc3sc(Cl)cn3c2=O)n1	98.56

Structure (SMILES)	Percent Effect [%]
O=C(CN1CCc2cncnc2C1)NC1CCCCNC1=O (configuration not stated)	-3.554
CCn1c(SC)nnc1C1CCN(C(=O)N2CCCC2)CC1	139.7
Cc1c(C(=O)N(C)CC(C)O)sc2nc(C(F)(F)F)ccc12 (configuration not stated)	9.483
O=C(Cc1ccc2c(c1)CCCC2)NCCc1ccccn1	0.3571
O=C(NCc1ccoc1)c1ccc(C2CCCN2CC2CCOCC2)s1 (configuration not stated)	-3.898
O=C(C1CCN(c2snc3ccccc23)CC1)N1CCCCCC1	0.1158
CC(C)N(C)Cc1ncn2c1CN(CC(=O)N(C)C)CCC2	-4.555
Fc1cc(CN2CCOC3(CCOCC3)C2)ccc1OC(F)F	-0.1745
Cn1ccc(C(=O)NCc2ccc(CN3CCCCC3)cc2)cc1=O	90.87
O=C1CC2(CCN(C(=O)c3ccccn3)C2)Nc2ccccc2N1 (configuration not stated)	110.2
CS(=O)(=O)N1CCCCCC1c1cc(-c2ccc(F)cc2)no1 (configuration not stated)	132.6
O=C1O[C@@H]2CN(S(=O)(=O)N3CCCC3)C[C@@H]2N1CCc1cccc(Cl)c1	9.806
CC(C)(C)c1cc(NC(=O)CN2CCCC2Cn2cncn2)on1 (configuration not stated)	8.198
COCCc1noc(CN2CCCC2Cn2nc(C)nc2C)n1 (configuration not stated)	103.9
CC(C)(C)c1n[nH]cc1CN1CCc2nc3ccsc3c(=O)n2CC1	-17.99
N#Cc1ccc(C(=O)NS(=O)(=O)c2ccc(F)c(F)c2)cc1	6.651
COCC(=O)N1CCC2(COCc3c(C)nc(N(C)C)nc32)C1 (configuration not stated)	100.6
CCn1cc(CN2CCCN(C(=O)CCc3cccs3)CC2)cn1	101.9
Cc1n[nH]cc1C(=O)N1CCCC(c2cccc(-n3ccnc3)n2)C1 (configuration not stated)	117.2
Cn1ccnc1CN1CCc2ncnc(N3CCCC3)c2CC1.O=C(O)C(F)(F)F	15.66
COC(=O)C(C)N1CCCc2cc(OC)ccc2C1 (configuration not stated)	-9.406
